This is an account of results in PubChem BioAssay (NCI).

Compounds without any hit were thinned out: in the full panel of roughly 79,000, 15% have a hit. Unmarked numbers belong to inactive results. Cut-off read from the data, not from the text of the source: active = growth inhibition above about 70%; inactive = the rest.

The first test is described as follows: NCI Yeast Anticancer Drug Screen. Data for the bub3 strain (AID 167). The following applies: S. cerevisiae bub3 mutant strain, at 50.0 µM, hits give high values. A digest of the protocol: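 Inhibition values come from growth of compound-treated mutant yeast normalised to vehicle-treated controls.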
For the compound `CN(C)NC(=O)Nc1cccc2ccccc12`, the growth inhibition is -26.9%.

Regarding `CCN(CC)CCCC(C)n1c(-c2ccc(OC)cc2)nc2cc(Cl)ccc21` (stereo not given), the growth inhibition is 6.55%.

For `CCOC(=O)COc1cc2c(cc1C(C)c1ccc(OCc3ccccc3)c(OC)c1)OCO2` (stereo not given), the growth inhibition is -7.4%.

With `CNC(=O)c1ccccc1Sc1ccccc1`, the growth inhibition was 0.2%.

For `COc1ccc(-c2nnc(-c3ccc(OC)cc3)nn2)cc1`, the growth inhibition is 4.2%.

On to `O=C1C(CCCS)C(c2ccccc2)=NN1c1ccccc1` (stereo not given), for which the growth inhibition is 0.45%.

With `CCOC(=O)C(C)NCc1ccccc1` (stereo not given), the growth inhibition is 0.95%.

With `COC(=O)c1c(O)c2c(c3c1OC(C)(C)CC3)OC(C)(C)CC2`, the growth inhibition was 8.05%.

With `CC(C)(C)SC1C(O)C(CO)OC1n1ccc(Nc2ccccc2)nc1=O` (stereo not given), the growth inhibition was 1.55%.

Regarding `C=C1C(=O)O[C@@H]2[C@H]3[C@H](C)C(=O)C=C[C@]3(C)CC[C@@H]12`, the growth inhibition was 8.95%.

On to `COc1cccc(CCNC(=O)Cc2ccccc2CCO)c1`, for which the growth inhibition is -37.9%.

Regarding `O=C1CC(O)C2C(=O)c3c(c(Cl)c4ccccc4c3O)C(=O)C2C1` (stereo not given), the growth inhibition is 3.85%.

Regarding `O=C(O)CNC1CCCC1`, the growth inhibition was 4.95%.

`Cc1ccc(C(=N)c2ccccc2Cc2cccc3ccccc23)c2ccccc12`: the growth inhibition was -34.4%.

Consider `O=C(/C=C\c1ccccc1)Nc1c(Cl)cc(Cl)cc1Cl`, for which the growth inhibition was 39.5%.

Turning to `COc1ccc(/C=C2\N=C(c3ccc([N+](=O)[O-])cc3)OC2=O)cc1Br`, the growth inhibition was -1.95%.

As for `CCOC(=O)C(C=C(C)C)(CC)C(=O)OCC`, the growth inhibition was -17.1%.

Regarding `CSc1c(C#N)c(N)n2c1C(=O)N(c1ccccc1)C2=S`, the growth inhibition is 26.1%.

`CN1CCCCC(C#N)(c2ccccc2)CC1` (stereo not given): the growth inhibition is 0.8%.

With `Nc1ncc2ncn(C3CCC(CO)O3)c2n1` (stereo not given), the growth inhibition is -10.8%.

Regarding `O=C(COc1cccc(C(=O)O)c1)Nc1ccccc1`, the growth inhibition was 50.8%.

`CCCc1c(C)nc2scc(-c3ccccc3)n2c1=O`: the growth inhibition was 39.4%.

As to `CC(=O)OCCn1cnc2c(NCC=C(C)C)ncnc21`, the growth inhibition is 7.5%.

Regarding `c1ccc(N2C3Sc4ncccc4C2Sc2ncccc23)cc1`, the growth inhibition is -1.05%.

As for `COc1nc(NC2OCC(O)C(O)C2O)c(Br)c(=O)n1C` (stereo not given), the growth inhibition was 17.5%.

For the compound `CCN(CC(O)COc1ccc2c(c1)[n+]([O-])nc(N)[n+]2[O-])C(C)=O` (stereo not given), the growth inhibition was 31%.

As for `Oc1c(CNCc2ccccc2)cc(CNCc2ccccc2)c(O)c1CNCc1ccccc1`, the growth inhibition is 17.3%.

Turning to `CCCCCO/C=C/CN1CCOCC1`, the growth inhibition is 11.8%.

Turning to `O=C1C2=C(CCCC2)Nc2cccc3ncn1c23`, the growth inhibition was -38.4%.

Take `CC(=O)Nc1ccc(S(=O)(=O)CCN2C(=O)c3ccccc3C2=O)cc1`: the growth inhibition is 4.35%.

In the case of `CC(NC(=O)NCCCl)c1cccc2ccccc12` (stereo not given), the growth inhibition is -8.25%.

With `Cn1c(Cc2ccccc2)c([N+](=O)[O-])c(=O)n(C)c1=O`, the growth inhibition is -6.35%.

Consider `CCCCCCCCCCCCCCCCS(=O)(=O)N/N=C(\c1ccc(C(C)C)cc1)N1CCOCC1`, for which the growth inhibition is -1.5%.

Regarding `CCOc1cc2c(cc1C(CC)c1ccccc1)OCO2` (stereo not given), the growth inhibition was 17.6%.

Turning to `CC(=O)N=C1N(/C=C2\C(=O)Oc3ccccc3C2=O)C(=O)/C(=C/c2ccc3c(c2)OCO3)N1C`, the growth inhibition is -6.35%.

`CCCCC(=O)c1ccc2ccccc2c1O`: the growth inhibition is -6.3%.

`CCN(CC)c1ccc(N)cc1`: the growth inhibition is -3.1%.

As for `Cc1ccc(S(=O)(=O)OC(c2ccccc2)C(F)(F)F)cc1` (stereo not given), the growth inhibition was 2.9%.

For `COC(=O)c1cccc(C(=O)CC(=O)c2ccccc2)c1`, the growth inhibition is 11.2%.

As to `C(=C\c1ccco1)/c1ccco1`, the growth inhibition was -20.9%.

Another test can be described thus: NCI Yeast Anticancer Drug Screen. Data for the mlh1 rad18 strain (AID 175). The following applies: S. cerevisiae mlh1 rad18 strain growth inhibition; at 50.0 µM; hits give high values. A digest of the protocol: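 Test agents were incubated with a yeast strain of defined genotype (DNA damage repair defect). Inhibition of growth was derived by comparison with vehicle-exposed cultures.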
In the case of `CN(C)NC(=O)Nc1cccc2ccccc12`, the growth inhibition was -20.4%.

`CCN(CC)CCCC(C)n1c(-c2ccc(OC)cc2)nc2cc(Cl)ccc21` (stereo not given): the growth inhibition was 4.6%.

For `CCOC(=O)COc1cc2c(cc1C(C)c1ccc(OCc3ccccc3)c(OC)c1)OCO2` (stereo not given), the growth inhibition is -6.3%.

Consider `CNC(=O)c1ccccc1Sc1ccccc1`, for which the growth inhibition is 3.15%.

With `COc1ccc(-c2nnc(-c3ccc(OC)cc3)nn2)cc1`, the growth inhibition was -3%.

Regarding `O=C1C(CCCS)C(c2ccccc2)=NN1c1ccccc1` (stereo not given), the growth inhibition was 39%.

On to `CCOC(=O)C(C)NCc1ccccc1` (stereo not given), for which the growth inhibition was -3.25%.

Consider `COC(=O)c1c(O)c2c(c3c1OC(C)(C)CC3)OC(C)(C)CC2`, for which the growth inhibition was 11.4%.

As to `CC(C)(C)SC1C(O)C(CO)OC1n1ccc(Nc2ccccc2)nc1=O` (stereo not given), the growth inhibition is 4.65%.

Consider `C=C1C(=O)O[C@@H]2[C@H]3[C@H](C)C(=O)C=C[C@]3(C)CC[C@@H]12`, for which the growth inhibition is -23.6%.

`COc1cccc(CCNC(=O)Cc2ccccc2CCO)c1`: the growth inhibition is -53.8%.

As to `O=C1CC(O)C2C(=O)c3c(c(Cl)c4ccccc4c3O)C(=O)C2C1` (stereo not given), the growth inhibition was 20.3%.

Regarding `O=C(O)CNC1CCCC1`, the growth inhibition was -15.1%.

On to `Cc1ccc(C(=N)c2ccccc2Cc2cccc3ccccc23)c2ccccc12`, for which the growth inhibition was -15.6%.

As to `O=C(/C=C\c1ccccc1)Nc1c(Cl)cc(Cl)cc1Cl`, the growth inhibition was 23.3%.

`COc1ccc(/C=C2\N=C(c3ccc([N+](=O)[O-])cc3)OC2=O)cc1Br`: the growth inhibition is 29.4%.

`CCOC(=O)C(C=C(C)C)(CC)C(=O)OCC`: the growth inhibition is -21.9%.

For `CSc1c(C#N)c(N)n2c1C(=O)N(c1ccccc1)C2=S`, the growth inhibition is -4.8%.

`CN1CCCCC(C#N)(c2ccccc2)CC1` (stereo not given): the growth inhibition is 21.4%.

In the case of `Nc1ncc2ncn(C3CCC(CO)O3)c2n1` (stereo not given), the growth inhibition was -6.45%.

For `O=C(COc1cccc(C(=O)O)c1)Nc1ccccc1`, the growth inhibition is 8%.

Take `CCCc1c(C)nc2scc(-c3ccccc3)n2c1=O`: the growth inhibition was 34%.

For `CC(=O)OCCn1cnc2c(NCC=C(C)C)ncnc21`, the growth inhibition was -45%.

For `c1ccc(N2C3Sc4ncccc4C2Sc2ncccc23)cc1`, the growth inhibition is 7.85%.

As to `COc1nc(NC2OCC(O)C(O)C2O)c(Br)c(=O)n1C` (stereo not given), the growth inhibition is 13%.

In the case of `CCN(CC(O)COc1ccc2c(c1)[n+]([O-])nc(N)[n+]2[O-])C(C)=O` (stereo not given), the growth inhibition was 38.8%.

On to `Oc1c(CNCc2ccccc2)cc(CNCc2ccccc2)c(O)c1CNCc1ccccc1`, for which the growth inhibition is -14.8%.

As for `CCCCCO/C=C/CN1CCOCC1`, the growth inhibition is -3.2%.

Turning to `O=C1C2=C(CCCC2)Nc2cccc3ncn1c23`, the growth inhibition is -40.2%.

With `CC(=O)Nc1ccc(S(=O)(=O)CCN2C(=O)c3ccccc3C2=O)cc1`, the growth inhibition was -16.8%.

`CC(NC(=O)NCCCl)c1cccc2ccccc12` (stereo not given): the growth inhibition was 5.15%.

On to `Cn1c(Cc2ccccc2)c([N+](=O)[O-])c(=O)n(C)c1=O`, for which the growth inhibition was -2.4%.

Consider `CCCCCCCCCCCCCCCCS(=O)(=O)N/N=C(\c1ccc(C(C)C)cc1)N1CCOCC1`, for which the growth inhibition was 5.75%.

In the case of `CCOc1cc2c(cc1C(CC)c1ccccc1)OCO2` (stereo not given), the growth inhibition was 14.7%.

Turning to `CC(=O)N=C1N(/C=C2\C(=O)Oc3ccccc3C2=O)C(=O)/C(=C/c2ccc3c(c2)OCO3)N1C`, the growth inhibition is 10.5%.

Turning to `CCCCC(=O)c1ccc2ccccc2c1O`, the growth inhibition is 6.8%.

For `CCN(CC)c1ccc(N)cc1`, the growth inhibition is 35.1%.

On to `Cc1ccc(S(=O)(=O)OC(c2ccccc2)C(F)(F)F)cc1` (stereo not given), for which the growth inhibition is 2.85%.

As for `COC(=O)c1cccc(C(=O)CC(=O)c2ccccc2)c1`, the growth inhibition is 11.6%.

As for `C(=C\c1ccco1)/c1ccco1`, the growth inhibition was -25.9%.
